The campaign covered roughly 320,000 compounds. About 560 (0.17%) were called active. Only a selection was taken, and actives are over-represented in it overall. Values without a mark were called inactive.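 How the source made its calls: active means inhibition above the campaign's mean inhibition across all tested compounds plus 3 SD (cut at about 9.5% in these data); inactive means the rest.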

Sequence of Serine/threonine-protein phosphatase 5 (Homo sapiens) (P53041 whole entry, looked up): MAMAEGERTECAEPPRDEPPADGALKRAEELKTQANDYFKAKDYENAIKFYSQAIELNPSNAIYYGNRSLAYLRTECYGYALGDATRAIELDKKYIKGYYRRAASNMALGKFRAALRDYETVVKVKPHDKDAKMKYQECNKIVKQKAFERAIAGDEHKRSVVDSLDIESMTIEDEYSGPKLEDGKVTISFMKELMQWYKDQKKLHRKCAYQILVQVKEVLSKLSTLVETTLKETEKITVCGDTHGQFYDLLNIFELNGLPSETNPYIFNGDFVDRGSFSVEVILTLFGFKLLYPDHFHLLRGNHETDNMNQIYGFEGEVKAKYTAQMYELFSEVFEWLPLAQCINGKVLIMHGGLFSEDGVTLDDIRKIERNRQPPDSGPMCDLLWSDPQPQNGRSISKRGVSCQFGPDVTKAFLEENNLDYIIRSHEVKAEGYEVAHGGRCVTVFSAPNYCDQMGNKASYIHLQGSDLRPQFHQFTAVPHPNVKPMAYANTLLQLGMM

The test addresses Serine/threonine-protein phosphatase 5 (Homo sapiens) (UniProt P53041). The test can be described thus: inhibition of human PP5 catalytic activity – biochemical, fluorescence, primary screen (AID 1987).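 Further: 0% = DMSO only and 100% = 100 µM cantharidin control.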 The settings on record: purified PP5c, OMFP substrate fluorescence; at 6.7 µM; hits give high values.
Consider `O=C(O)c1ccccc1NC(=O)C1C2CCC(O2)C1C(=O)O` (stereo not given), for which the inhibition (commonly the relative decrease from the control value, in per cent) was 41.3% (active). With `Cc1cc(C)cc(NC(=S)NC2CC3CCCC(C2)N3Cc2cccs2)c1` (stereo not given) the figure was 4.69%; with `C[N+]12CN3CN(CN(C3)C1)C2`, -1.24%. With `CC(c1ccccc1)(c1ccccc1)c1ccncc1` the figure was -0.19%; with `CCOP(=O)(OCC)C(NC(=O)NC)C(N)=O` (stereo not given), -0.58%.

The values above are taken from PubChem BioAssay AID1987 (The Scripps Research Institute Molecular Screening Center, 2009).
